Several values for one entry are separate records, joined by “and”; a condition that tells them apart may be missing. Equal entries are not always repeated. Activity calls are given as the source filed them.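 How the source made its calls, unless noted: active means compounds killing one labelled cell type while sparing the other, by normalised counts and ratio limits, not self-fluorescent; inactive means the rest.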 Peptide text beside a SMILES is read from it.

In test [1] the target is 6-phosphogluconate dehydrogenase, decarboxylating (Homo sapiens) (UniProt P52209). Put plainly: inhibition of human phosphogluconate dehydrogenase – biochemical, recombinant enzyme, NADPH absorbance, primary screen (AID 1159550;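 active means at least 20% inhibition of 6-phosphogluconate dehydrogenase activity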). Conditions: recombinant 6PGD, NADPH absorbance 341 nm; at 10 µM; stronger effect = higher value.
Chain of 6-phosphogluconate dehydrogenase, decarboxylating (Homo sapiens) (P52209 whole entry, looked up): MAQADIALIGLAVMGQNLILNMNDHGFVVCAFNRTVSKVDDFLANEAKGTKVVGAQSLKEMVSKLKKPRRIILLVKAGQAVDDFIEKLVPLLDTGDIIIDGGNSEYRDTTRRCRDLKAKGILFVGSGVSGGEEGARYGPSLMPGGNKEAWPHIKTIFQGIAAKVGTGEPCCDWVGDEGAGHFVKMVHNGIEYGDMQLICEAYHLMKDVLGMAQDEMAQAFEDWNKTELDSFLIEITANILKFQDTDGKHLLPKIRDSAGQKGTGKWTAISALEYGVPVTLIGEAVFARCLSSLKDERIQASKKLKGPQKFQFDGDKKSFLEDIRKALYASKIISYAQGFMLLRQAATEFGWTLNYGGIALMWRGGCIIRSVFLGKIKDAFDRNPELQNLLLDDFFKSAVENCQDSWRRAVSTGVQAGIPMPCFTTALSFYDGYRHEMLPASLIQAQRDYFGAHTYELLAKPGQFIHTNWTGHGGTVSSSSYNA
Test [2] can be described thus: EMT-state selective cytotoxicity in co-culture – imaging, PC-3E GFP, TEM4-18 mCherry, primary screen (AID 1345086).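 On all read-outs here: cells exposed to compound for 72 h before imaging.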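 On red/green cell ratio (normalised): normalised mesenchymal count divided by normalised epithelial count so high means epithelial killing.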 The following applies: PC-3E GFP / TEM4-18 mCherry co-culture, imaging cell counts, at 1 µM; for red/green cell ratio (normalised): actives lie on both sides, counts scaled to control wells, 1 = unselective.
Test [3] has as its target Mitogen-activated protein kinase 7 (Homo sapiens) (UniProt Q13164). Put plainly: Gal4-ERK5 driven luciferase induction – cell-based, HTS, primary screen (AID 1508626;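 active means luciferase signal above three times the same-plate solvent-only control wells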;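 further: luciferase driven by Gal4-ERK5 fusion binding five Gal4 sites before minimal TATA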). The following applies: HeLa Gal4-ERK5 transactivation, 18 h, at 5 µM, stronger effect = higher value.
[4] abbreviates: measured here: epithelial PC-3E GFP cell survival.
Where [5] appears, read: measured here: mesenchymal TEM4-18 mCherry cell survival.

Chain of Mitogen-activated protein kinase 7 (Homo sapiens) (Q13164 whole entry, looked up, the tested form may be a part): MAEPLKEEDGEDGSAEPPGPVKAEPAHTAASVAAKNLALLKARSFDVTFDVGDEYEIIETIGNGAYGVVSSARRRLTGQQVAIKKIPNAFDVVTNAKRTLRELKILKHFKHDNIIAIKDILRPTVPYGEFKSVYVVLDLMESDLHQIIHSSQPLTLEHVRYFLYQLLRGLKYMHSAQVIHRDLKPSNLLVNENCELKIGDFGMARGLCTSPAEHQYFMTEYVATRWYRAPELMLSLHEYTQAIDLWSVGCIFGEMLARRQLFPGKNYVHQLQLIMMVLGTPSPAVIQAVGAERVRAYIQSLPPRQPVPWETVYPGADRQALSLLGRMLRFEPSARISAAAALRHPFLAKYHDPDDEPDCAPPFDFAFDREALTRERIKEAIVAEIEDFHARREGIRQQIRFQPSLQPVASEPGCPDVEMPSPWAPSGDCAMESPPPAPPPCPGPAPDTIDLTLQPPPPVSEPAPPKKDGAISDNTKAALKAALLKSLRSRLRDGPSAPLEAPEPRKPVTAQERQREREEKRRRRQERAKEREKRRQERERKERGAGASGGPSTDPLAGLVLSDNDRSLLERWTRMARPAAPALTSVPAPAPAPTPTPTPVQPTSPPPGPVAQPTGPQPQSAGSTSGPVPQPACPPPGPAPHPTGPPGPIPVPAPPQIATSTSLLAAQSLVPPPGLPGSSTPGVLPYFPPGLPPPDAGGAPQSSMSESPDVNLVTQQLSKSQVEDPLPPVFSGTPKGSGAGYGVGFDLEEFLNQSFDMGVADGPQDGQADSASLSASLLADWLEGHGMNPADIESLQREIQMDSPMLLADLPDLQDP

A word on the inhibition: it is the relative decrease from the control value, in per cent. As for `COC1=CC(=O)C(C(=O)c2ccccc2)=CC1=O`, the inhibition in test [1] is -0.278% (inactive). Besides, in test [2], the red/green cell ratio (normalised) is 1.01 (inactive). Also, the results for the normalised cell number in test [2] (setting [4]) and in test [2] (setting [5]) were 1.01 and 1.03, respectively. Further, the luciferase signal in test [3] is 72 AU (inactive).

In the case of `C=C1[C@H]2CC[C@@]3(C)[C@H](c4ccoc4)OC(=O)C[C@]13O[C@H]1C[C@H](O)C(C)(C)[C@H](CC(=O)OC)[C@]12C`, in test [1], the inhibition is -1.87% (inactive). Further, the red/green cell ratio (normalised) in test [2] was 1.12 (inactive). The normalised cell number in test [2] (setting [4]) worked out at 0.91; in test [2] (setting [5]), 1.02. In addition, the luciferase signal in test [3] was 8 AU (inactive).

Consider `COc1c(O)cc2oc3cc(O)c(CC=C(C)C)c(O)c3c(=O)c2c1CC=C(C)C`, for which the inhibition in test [1] was 11.6% (inactive). For the same molecule, in test [2], the red/green cell ratio (normalised) is 0.81 (inactive). The normalised cell number in test [2] (setting [4]) was determined as 1.13; in test [2] (setting [5]) it was 0.91. For the same molecule, the luciferase signal in test [3] is 40 AU (inactive).

`CC(=O)O[C@H]1CCC2(C)C3=C(CCC2C1(C)C)[C@]1(C)CCC(C(C)CCC=C(C)C)[C@@]1(C)CC3` (stereo not given in full): the inhibition in test [1] was 12.8% (inactive). Besides, the red/green cell ratio (normalised) in test [2] was 0.97 (inactive). Besides, the normalised cell number in test [2] (setting [4]) stood at 0.86; in test [2] (setting [5]), 0.83. The luciferase signal in test [3] was 52 AU (inactive).

Consider `CCOc1ccc(C(=O)c2ccc(OC)c(O)c2O)cc1`, for which the inhibition in test [1] is -3.36% (inactive). Besides, in test [2], the red/green cell ratio (normalised) is 0.9 (inactive). The normalised cell number in test [2] (setting [4]) came to 0.9; in test [2] (setting [5]) it was 0.81. Further, the luciferase signal in test [3] is 68 AU (inactive).

Take `CC(=O)Oc1ccc(O)cc1`: the inhibition in test [1] is 4.32% (inactive). Besides, the red/green cell ratio (normalised) in test [2] was 1.07 (inactive) and 1.15 (inactive). For the same molecule, the normalised cell number is 1.01 and 1.05 in test [2] (setting [4]); 1.08 and 1.21 in test [2] (setting [5]). In addition, the luciferase signal in test [3] was 88 AU (inactive).

Take `CC(C)C[C@H](N)C(=O)N[C@@H](C)C(=O)O` (H-Leu-Ala-OH): the inhibition in test [1] is 3.68% (inactive). The red/green cell ratio (normalised) in test [2] is 0.74 (inactive). The normalised cell number in test [2] (setting [4]) was determined as 1.26; in test [2] (setting [5]) it was 0.93. Besides, the luciferase signal in test [3] was 16 AU (inactive).

Regarding `COc1ccc2c(c1OC)OC[C@@H](c1ccc(OC)c(OC)c1OC)C2`, in test [1], the inhibition is -2.69% (inactive). Also, the red/green cell ratio (normalised) in test [2] is 0.93 (inactive). Further, the normalised cell number is 0.93 in test [2] (setting [4]) and 0.86 in test [2] (setting [5]). For the same molecule, the luciferase signal in test [3] was 96 AU (inactive).

Turning to `OC[C@@H](O)[C@@H](O[C@@H]1O[C@H](CO)[C@@H](O)[C@H](O)[C@H]1O)[C@H](O)[C@@H](O)CO`, the inhibition in test [1] is 10.6% (inactive). The red/green cell ratio (normalised) in test [2] is 0.88 (inactive). Also, the normalised cell number in test [2] (setting [4]) was 1.03; in test [2] (setting [5]) it was 0.9. In addition, the luciferase signal in test [3] was 208 AU (inactive).

As for `Cc1cc(O)cc(=O)o1`, the inhibition in test [1] is 18.1% (inactive). In addition, the red/green cell ratio (normalised) in test [2] is 0.97 (inactive). The normalised cell number in test [2] (setting [4]) was determined as 1.03; in test [2] (setting [5]), 1.01. The luciferase signal in test [3] was 52 AU (inactive).

Turning to `O=C(O)CCCCCCCCCCCCC1C=CCC1` (stereo not given), the inhibition in test [1] is -14% (inactive). The red/green cell ratio (normalised) in test [2] is 1 (inactive). Moreover, the normalised cell number in test [2] (setting [4]) and in test [2] (setting [5]) was 1.02 in each case. Further, in test [3], the luciferase signal is 20 AU (inactive).

As to `COc1ccc([C@H]2Oc3cc(OC)cc(OC)c3C[C@H]2O)cc1`, in test [1], the inhibition is -0.838% (inactive). In test [2], the red/green cell ratio (normalised) is 0.79 (inactive). Also, the values for the normalised cell number in test [2] (setting [4]) and in test [2] (setting [5]) were 1.04 and 0.82, respectively. In test [3], the luciferase signal is 84 AU (inactive).

As for `O=c1c(O)c(-c2ccccc2)oc2ccccc12`, the inhibition in test [1] is 1.99% (inactive). Moreover, the red/green cell ratio (normalised) in test [2] was 0.97 (inactive). In addition, the values for the normalised cell number in test [2] (setting [4]) and in test [2] (setting [5]) were 1.03 and 1, respectively. In test [3], the luciferase signal was 24 AU (inactive).

On to `O=C(O)c1nc2cc(Cl)c(Cl)cc2[nH]c1=O`, for which the inhibition in test [1] was -11.6% (inactive). In addition, the red/green cell ratio (normalised) in test [2] was 0.95 (inactive). Further, the figures for the normalised cell number in test [2] (setting [4]) and in test [2] (setting [5]) were 1.19 and 1.12, respectively. Further, the luciferase signal in test [3] was 36 AU (inactive).

Take `COc1cc(C(C)=O)cc(OC)c1O`: the inhibition in test [1] was -40.3% (inactive). In test [2], the red/green cell ratio (normalised) is 1.05 (inactive). Also, the normalised cell number in test [2] (setting [4]) was 0.87; in test [2] (setting [5]), 0.91. For the same molecule, in test [3], the luciferase signal was 64 AU (inactive).

As for `CC(CCC(=O)O)[C@H]1CCC2C3CC[C@@H]4CC(=O)CC[C@]4(C)C3C=C[C@@]21C` (stereo not given in full), in test [1], the inhibition was 12.1% (inactive). In test [2], the red/green cell ratio (normalised) is 0.9 (inactive). For the same molecule, the normalised cell number in test [2] (setting [4]) is 1; in test [2] (setting [5]), 0.9. For the same molecule, in test [3], the luciferase signal was 28 AU (inactive).

On to `COC(=O)c1c(C)c2c(c(C)c1O)OC(=O)c1c(C)c(Cl)c(O)c(Cl)c1O2`, for which the inhibition in test [1] is 11.2% (inactive). The red/green cell ratio (normalised) in test [2] was 0.9 (inactive). The normalised cell number in test [2] (setting [4]) came out at 1.03; in test [2] (setting [5]) it was 0.93. In addition, in test [3], the luciferase signal is 128 AU (inactive).

`CC(=O)Oc1cc(-c2coc3cc(OC(C)=O)c(OC(C)=O)c(OC(C)=O)c3c2=O)cc(OC(C)=O)c1OC(C)=O`: the inhibition in test [1] is -14.8% (inactive). In test [2], the red/green cell ratio (normalised) was 0.88 (inactive). For the same molecule, the normalised cell number in test [2] (setting [4]) worked out at 1.23; in test [2] (setting [5]) it was 1.08. For the same molecule, in test [3], the luciferase signal was 36 AU (inactive).

Take `CCOC(=O)c1c(C)cc(O)cc1O`: the inhibition in test [1] is 0.669% (inactive). Further, in test [2], the red/green cell ratio (normalised) is 0.99 (inactive). In addition, the normalised cell number in test [2] (setting [4]) and in test [2] (setting [5]) was 0.99 throughout. In test [3], the luciferase signal was 72 AU (inactive).

As for `CC(C)=CC1C(CO)C1(C)C` (stereo not given), the inhibition in test [1] was 2.26% (inactive). For the same molecule, the red/green cell ratio (normalised) in test [2] is 0.97 (inactive). The figures for the normalised cell number in test [2] (setting [4]) and in test [2] (setting [5]) were 0.97 and 0.94, respectively. Moreover, the luciferase signal in test [3] is 68 AU (inactive).

Consider `Cc1cc(OC(=O)c2c(C)cc(O)cc2O)cc(O)c1C(=O)O`, for which the inhibition in test [1] is 1.29% (inactive). In addition, the red/green cell ratio (normalised) in test [2] was 0.82 (inactive). Moreover, the normalised cell number in test [2] (setting [4]) came to 1.06; in test [2] (setting [5]), 0.87. Moreover, the luciferase signal in test [3] was 12 AU (inactive).

Turning to `CC(C)=CCc1c(O)cc2oc(C)cc(=O)c2c1O`, the inhibition in test [1] was 8.51% (inactive). Besides, the red/green cell ratio (normalised) in test [2] was 0.93 (inactive). The normalised cell number came to 1.18 in test [2] (setting [4]) and 1.1 in test [2] (setting [5]). Also, the luciferase signal in test [3] is 52 AU (inactive).

Consider `Cc1cc(O)c(C=O)c2c1C(=O)Oc1c(C)c(O)c3c(c1O2)C(O)OC3=O` (stereo not given), for which the inhibition in test [1] was 7.31% (inactive). Further, the red/green cell ratio (normalised) in test [2] is 0.95 (inactive). Further, the figures for the normalised cell number in test [2] (setting [4]) and in test [2] (setting [5]) were 1.01 and 0.96, respectively. For the same molecule, the luciferase signal in test [3] is 136 AU (inactive).

On to `CC1=CC(=O)C(C(C)C)=CC1=O`, for which the inhibition in test [1] is -9.74% (inactive). For the same molecule, the red/green cell ratio (normalised) in test [2] is 0.97 (inactive). Also, the normalised cell number in test [2] (setting [4]) turned out to be 0.99; in test [2] (setting [5]) it was 0.96. Also, in test [3], the luciferase signal is 24 AU (inactive).

`CC(=O)O[C@H]1C[C@@H](OC(C)=O)C(C)(C)C2C[C@@H](OC(C)=O)[C@@]3(C)C4=CC(=O)O[C@@H](c5ccoc5)[C@]4(C)CCC3[C@]21C` (stereo not given in full): in test [1], the inhibition was 0.0743% (inactive). In addition, the red/green cell ratio (normalised) in test [2] is 1.01 (inactive). Besides, the figures for the normalised cell number in test [2] (setting [4]) and in test [2] (setting [5]) were 1 and 1.01, respectively. In addition, in test [3], the luciferase signal is 16 AU (inactive).

Regarding `O=c1cc(-c2ccc(O)cc2)oc2cc(O[C@@H]3O[C@H](CO)[C@@H](O)[C@H](O)[C@H]3O[C@@H]3OC[C@](O)(CO)[C@H]3O)cc(O)c12`, the inhibition in test [1] was -39.6% (inactive). Besides, in test [2], the red/green cell ratio (normalised) is 0.8 (inactive). The normalised cell number in test [2] (setting [4]) stood at 1.3; in test [2] (setting [5]) it was 1.03. In addition, the luciferase signal in test [3] was 196 AU (active).

`COc1ccc2c(c1)OCc1c-2oc2cc(OC)ccc12`: the inhibition in test [1] is 2.98% (inactive). In test [2], the red/green cell ratio (normalised) was 0.82 (inactive). The normalised cell number in test [2] (setting [4]) amounted to 1.14; in test [2] (setting [5]) it was 0.93. Further, in test [3], the luciferase signal was 96 AU (inactive).

For the molecule `C=C[C@@](C)(O)CCC1C(=C)CCC2[C@@](C)(CO)CCC[C@]12C` (stereo not given in full), in test [1], the inhibition was 4.45% (inactive). Besides, the red/green cell ratio (normalised) in test [2] is 0.89 (inactive). In addition, the normalised cell number is 1.15 in test [2] (setting [4]) and 1.03 in test [2] (setting [5]). Also, the luciferase signal in test [3] was 36 AU (inactive).

Source of the values: PubChem BioAssay.
